Measurements: PubChem BioAssay (NCATS)
Several values for one entry are separate records, joined by “and”; a condition that tells them apart may be missing. Identical values can stand only once. Records with an inconclusive call do not appear. Activity calls are given as the source filed them. Calls come from the whole dose curve; as a rule, active = well fitted inhibition curve with a large enough effect; inconclusive = small, poorly fitted or top-dose-only effect; inactive = flat fitted curve, though single readings scatter. Starred links: 1 amine or outer side, 2 acyl side, 3 side chain; linkers in the order of their positions; H or OH if unused. Positions of bridges follow the written chain, without caps; N, C: chain ends. Non-standard residues stand in square brackets, D forms with d. Residues, ends and D or L forms follow the SMILES beside them. Chains are numbered I, II in the order given. Actinocin(9to1) = Cc1c2oc3c(C)ccc(C(=O)[*:1])c3nc-2c(C(=O)[*:2])c(N)c1=O; NMeV = CN[CH](C(=O)O)C(C)C; Sar = CNCC(=O)O

Assay: Primary qHTS for inhibitors of nuclear receptor binding SET domain protein 2 (NSD2) in an isogenic RCH-ACV NSD2 p.E1099K mutant (9B) (AID 1645876); note: nearly all actives have a fitted effect of over 70% in size
Details: RCH-ACV (leukaemia line) NSD2 E1099K (9B) viability, CellTiter-Glo, 72 h; series mostly up to 44.9 µM; activity change, negative = viability loss: at the top concentration
% is set by controls: 0 for no effect and ±100 for the full control effect; potency is the fitted concentration of half-maximal effect.

Row | Structure (SMILES) | Potency | activity change, negative = viability loss | outcome
1 | COc1cc(O)c2c(c1)C1OC1C[C@H](O)[C@H](O)C(=O)C=CC[C@H](C)OC2=O (some centres undefined) | 3.72 µM (active) | – | –
2 | COc1cc2c(cc1OC)[C@@H]1C(=O)c3ccc4c(c3O[C@@H]1CO2)C=CC(C)(C)O4 | 16.4 µM (active) and 1.86 µM (active) | – | –
3 | COc1cc(CCc2cc(NC(=O)c3ccc(N4C[C@@H](C)N[C@@H](C)C4)cc3)n[nH]2)cc(OC)c1 | 9.34 µM (active) | – | –
4 | CC(=O)SCC(Cc1ccccc1)C(=O)NCC(=O)OCc1ccccc1 (centres undefined) | – | -12.4% (inactive) | –
5 | COc1cccc2c1C(=O)c1c(O)c3c(c(O)c1C2=O)C[C@@](O)(C(=O)CO)C[C@@H]3O[C@H]1C[C@H](N)[C@H](OC2CCCCO2)[C@H](C)O1 (some centres undefined) | 93.4 nM (active) and 2.63 µM (active) | – | –
6 | CCCCCCCCc1ccc(CCC(N)(CO)CO)cc1 | 8.33 µM (active) | – | –
7 | Cc1c2oc3c(C)ccc(C(=O)NC4C(=O)NC(C(C)C)C(=O)N5CCCC5C(=O)N(C)CC(=O)N(C)C(C(C)C)C(=O)OC4C)c3nc-2c(C(=O)NC2C(=O)NC(C(C)C)C(=O)N3CCCC3C(=O)N(C)CC(=O)N(C)C(C(C)C)C(=O)OC2C)c(N)c1=O (centres undefined) (I: TVP[Sar][NMeV] / II: TVP[Sar][NMeV]; ester I:1-I:C, II:1-II:C; linker I:N-II:N via Actinocin(9to1); configuration not given here) | 0.0014 µM (active) | – | –
8 | Cc1ccc2nc(NCCN)c3ncc(C)n3c2c1 | 9.2 µM (active) and 4.68 µM (active) | – | –
9 | CC(C)[C@H](CO)Nc1nc(Nc2cccc(Cl)c2)c2ncn(C(C)C)c2n1 | 9.34 µM (active) | – | –
10 | CC(C)c1cnn2c(NCc3ccccc3)cc(NCCCCCCN)nc12 | 20.9 µM (active) | – | –
11 | NC(=O)N1CCC(CC(=O)N2CCC([C@H]3c4ncc(Br)cc4CCc4cc(Cl)cc(Br)c43)CC2)CC1 | 14.8 µM (active) | – | –
12 | N=c1ccn2c(n1)O[C@H]1[C@@H](O)[C@@H](CO)O[C@H]12 | 0.0209 µM (active) | – | –
13 | CC(=O)NC(CS)C(=O)O (centres undefined) | – | 9.92% (inactive) | –
14 | O=[N+]([O-])c1cn2c(n1)OC[C@@H](OCc1ccc(OC(F)(F)F)cc1)C2 | – | -15.9% (inactive) | –
15 | O=S(=O)(O)CCSSCCS(=O)(=O)O | – | – | inactive
16 | CCC[C@H]1C[C@H](C(=O)N[C@@H]([C@@H]2O[C@@H](SC)[C@@H](O)[C@@H](O)[C@@H]2O)[C@H](C)Cl)N(C)C1 | – | -3.83% (inactive) | –
17 | Cn1cc(C[C@@H](N)C(=O)O)c2ccccc21 | – | -2.38% [at 9.23 µM] (inactive) | –

Row | Structure (SMILES) | Potency | activity change, negative = viability loss | outcome
18 | c1ccc(CNc2nc(NCc3ccccc3)c3ccccc3n2)cc1 | 5.9 µM (active) | – | –
19 | Nc1ccc(C(=O)Nc2cccc(-c3nc(N4CCOCC4)c4oc5ncccc5c4n3)c2)cn1 | 1.15 µM (active) and 1.48 µM (active) | – | –
20 | CCCCCCCCCCCCc1ccc(S(=O)(=O)Nc2nncs2)cc1 | – | – | inactive
21 | NC(=NCCCCCCN=C(N)N=C(N)Nc1ccc(Cl)cc1)N=C(N)Nc1ccc(Cl)cc1 | 4.17 µM (active) | – | –
22 | N#CNC(=NCCCCCCOc1ccc(Cl)cc1)Nc1ccncc1 | 0.0047 µM (active) | – | –
23 | CC(C)(C)c1nc2c3cc[nH]c(=O)c3c3cc(F)ccc3c2[nH]1 | 0.662 µM (active) | – | –
24 | Cn1cnc(=N)c2[nH]cnc21 | – | -0.341% [at 91.9 µM] (inactive) | –
25 | O=C1c2cccc(O)c2C(=O)c2c(O)cc(CO)cc21 | – | – | inactive
26 | CCNC(=O)Nc1ccc(-c2nc3c(c(N4CCOC[C@H]4C)n2)CCN(C2COC2)C3)cc1 | 0.731 µM (active) | – | –
27 | N#Cc1cc(NC(=O)Nc2nnc(-c3ccncc3)s2)ccc1-c1cn[nH]c1 | – | – | inactive
28 | Nc1nc2c(c(=O)[nH]1)N(C=O)[C@H](CNc1ccc(C(=O)N[C@@H](CCC(=O)O)C(=O)O)cc1)CN2 | – | 8.84% (inactive) | –
29 | CN(C)c1ccc2cc(C(=O)N[C@@H](CCCN=C(N)CCl)C(=O)NCc3ccccc3)ccc2c1 | – | 3.93% (inactive) | –
30 | CCOC(=O)C1=C(C)NC(=S)NC1c1cccc(O)c1 (centres undefined) | – | -27.7% (inactive) | –
31 | C=C(C)[C@@H]1CC[C@]2(C(=O)O)CC[C@]3(C)[C@H](CC[C@@H]4[C@@]5(C)CC[C@H](O)C(C)(C)[C@@H]5CC[C@]43C)[C@@H]12 | – | -3.83% (inactive) | –
32 | COc1ccc(C=Cc2cc(OC)c(OC)c(OC)c2)cc1NC(=O)[C@H](N)CO | 0.118 µM (active) | – | –
33 | CCOC(=O)C=C[C@H](C[C@@H]1CCNC1=O)NC(=O)[C@@H](CC(=O)[C@@H](NC(=O)c1cc(C)on1)C(C)C)Cc1ccc(F)cc1 | – | -19% (inactive) | –
34 | OC[C@@H](O)[C@@H](O)[C@H](O)[C@@H](O)CO | – | -7.34% (inactive) | –
